# Compound activity (PubChem)
# SRC2 inh: inhibition of GAL4-SRC2 driven luciferase reporter, primary screen, SRC2 inhibitor project, cell-based, luminescence. Nuclear receptor coactivator 2 (Homo sapiens), Q15596. HEK293 GAL4-SRC2 luciferase reporter. inhibition, % at 9 µM. actives 0.17% (n = 370,000);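 active means inhibition above the mean inhibition of all tested compounds plus 3 SD, set per campaign, cut at about 52% in these data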;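 further: 0% = DMSO treated cells and 100% = cells given Gossypol at 36 µM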
# LRH-1 inv ag: LRH-1 (NR5A2) inverse agonists, primary screen, cell-based, luminescence, HEK293T, StAR-luciferase reporter; Nuclear receptor subfamily 5 group A member 2 (Homo sapiens), O00482; LRH-1 transfected, 24 h; inhibition, % at 3.6 µM; actives 0.13% (n = 360,000); AID 602396, 2012;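 active means inhibition above the mean inhibition of all tested compounds plus 3 SD, cut at about 73% in these data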;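 further: 0% = DMSO wells and 100% = reporter-only cells lacking LRH-1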
# Gli-Sufu block: Gli-Sufu pathway antagonists, primary screen, luciferase luminescence, Sufu-KO-LIGHT cells, uHTS | AID 588413, 2011 | inhibition, % at 5 µM | actives 0.74% (n = 340,000) | Sufu-KO-LIGHT fibroblasts, Gli luciferase reporter luminescence;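 active means inhibition above about 55%, limit read from the data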;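 further: 0% = DMSO-treated cells and 100% = wells with medium but no cells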
# NCOA3 inh: SRC3 coactivator transcriptional activity inhibitors, primary screen, cell-based, luminescence. AID 588352, 2011. inhibition, % at 3.6 µM. HEK293 GAL4-SRC3 luciferase reporter. actives 0.17% (n = 360,000);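 active means inhibition above a per-campaign cutoff, the mean of all compounds plus 3 SD, cut at about 60% in these data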;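 further: 0% = DMSO-treated cells and 100% = gossypol-treated cells at 36 µM; higher means less SRC3-driven luciferase light from the GAL4 reporter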
# COUP-TFII inh: NR2F2 transcriptional activity inhibitors, primary screen, cell-based, luciferase reporter, HEK293T, luminescence | actives 0.7% (n = 370,000) | inhibition, % at 8.6 µM | HEK293T NGFI-A luciferase reporter | COUP transcription factor 2 (Homo sapiens), P24468;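 active means inhibition above a per-plate cutoff, mean inhibition of test wells between control levels plus 3 SD, cut at about 38% in these data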;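 further: cells cotransfected with COUP-TFII expression vector driving the NGFI-A reporter; 0% = median of COUP-TF2 test wells and 100% = reporter-only cells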
# Target sequence (P24468 whole entry, looked up): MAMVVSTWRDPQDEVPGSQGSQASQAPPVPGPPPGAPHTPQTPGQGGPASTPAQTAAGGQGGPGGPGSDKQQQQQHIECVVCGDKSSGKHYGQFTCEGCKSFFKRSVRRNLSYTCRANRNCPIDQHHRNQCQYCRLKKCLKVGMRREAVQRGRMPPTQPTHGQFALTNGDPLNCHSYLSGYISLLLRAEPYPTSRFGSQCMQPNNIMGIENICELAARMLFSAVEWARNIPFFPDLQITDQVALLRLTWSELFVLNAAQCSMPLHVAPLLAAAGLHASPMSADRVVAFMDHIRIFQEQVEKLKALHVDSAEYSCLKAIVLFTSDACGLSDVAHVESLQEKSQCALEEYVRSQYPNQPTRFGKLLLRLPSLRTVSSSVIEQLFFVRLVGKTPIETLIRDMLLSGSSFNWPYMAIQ
# SRC1 inh: SRC1 coactivator transcriptional activity inhibitors, primary screen, cell-based, luminescence; actives 0.12% (n = 360,000); inhibition, % at 3.6 µM; HEK293 GAL4-SRC1 luciferase reporter;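 active means inhibition above the campaign mean plus 3 SD, with each screening campaign given its own cutoff, cut at about 60% in these data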;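 further: 0% = DMSO treated cells and 100% = gossypol at 36 µM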
# Gal4-VP16 ctr: Gal4-VP16 luciferase reporter inhibitors, counter-screen for COUP-TFII antagonist project, cell-based, luminescence, HEK293 | shares compounds with COUP-TFII inh | inhibition, % at 8.5 µM | actives 25% (n = 2,500); in the data active means inhibition above about 13%
# NR2F2 inh conf: NR2F2 transcriptional activity inhibitors, confirmation, cell-based, luciferase reporter, HEK293, triplicate; shares compounds with COUP-TFII inh; HEK293 NGFI-A luciferase reporter, luminescence; inhibition, % at 8.5 µM; actives 45% (n = 2,500); AID 687008, 2013;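 active means mean inhibition over three repeats above a set limit taken from the earlier primary screen, cut at about 38% in these data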;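 further: 100% = cells given the luciferase reporter alone without the COUP-TF2 vector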
# * = called active by the depositor; / = not tested or not shown; ! = a repeat was not active. Most compounds without a hit are left out; they make up all but 1.3% or so of the library.
SMILES,SRC2 inh,LRH-1 inv ag,Gli-Sufu block,NCOA3 inh,COUP-TFII inh,SRC1 inh,Gal4-VP16 ctr,NR2F2 inh conf
FC(F)(F)c1cnc(NNC(=S)Nc2ccccc2Cl)c(Cl)c1,-11,7,26,30,42*,6,18*,14
COc1ccc(C(=O)C2(C(=O)NCc3ccccc3)CC(c3ccccc3C(F)(F)F)=NO2)cc1 (stereo not drawn),-1,/,/,/,1,/,/,/
COc1cc(NC(=O)c2cnc(N)o2)cc(C(=O)Nc2cccc(C(F)(F)F)c2)c1,13,14,6,5,66*!,8,-21,22
COc1ccc(S[C@]2(C(=O)N(C)C)CC(=O)N[C@@H]2c2ccc(OC)cc2)cc1,-21,/,/,/,-24,/,/,/
CC1(NC(=O)c2ccc(C#Cc3cccc(F)c3)cn2)COC1,-8,/,/,/,-6,/,/,/
CN(c1ccc(C(=O)Nc2ccc(S(=O)(=O)N3CCCC3)cc2)cc1)S(C)(=O)=O,30,29,-2,25,47*,5,-3,11
CN(C)CCCn1c(=S)[nH]c2ccccc2c1=O,-20,14,4,-2,2,6,/,/
O=C(COC(=O)c1ccccc1O)NC(c1ccccc1)c1ccccc1,-12,11,-8,-1,41*,-1,-1,-2
Nc1ccc2nc(SCC(=O)N3CCN(c4ccccc4)CC3)sc2c1,3,32,5,25,55*,11,-10,29
CN1C(=O)[C@@](O)(c2cccn2C)c2cc(Cl)ccc21,20,/,/,/,-6,/,/,/
C=CCn1c(C)c(/C=C/c2cc[n+](C)cc2)c2ccccc21,11,31,45,23,56*,1,7,34
Cc1cc(C(F)(F)F)n(-c2nc(C(=O)NN)cs2)n1,-29,5,14,7,37*,3,-6,-4
O=C(NCc1ccccc1)OC1CCC12CCC(c1ccccc1)CC2 (stereo not drawn),/,/,/,/,25,/,/,/
COc1ccc(C(=O)CSc2nnc(Cn3cnc4ccccc43)o2)cc1,18,32,1,16,60*,2,5,41*
Cc1nc2cc(C(=O)N3CCN(C(=O)C(C)(C)C)CC3)ccc2n1C1CCCC1,23,/,/,/,10,/,/,/
CC(C)n1cnc2c(Nc3cccc(Cl)c3)nc(NCCCO)nc21,-41,11,5,-16,19,-45,/,/
CCC(C)NC(=S)Nc1ccc(C(=O)OC)cc1 (stereo not drawn),15,-20,8,-8,39*,12,-37,-13
Cn1c(=O)cc(OCCCC(=O)Nc2cc(-c3ccncc3)ccn2)c2ccccc21,/,/,/,/,46*,/,23*,40*
Fc1ccc(C2=CC(c3ccc(Br)o3)n3ncnc3N2)cc1 (stereo not drawn),/,5,13,1,/,-8,/,/
CCOC(=O)c1cccc(NC(=O)CN(C)S(=O)(=O)c2cc3ccccc3s2)c1,-6,/,/,/,4,/,/,/
Cc1cc(=O)oc2cc(OCC(=O)OCC(=O)Nc3ccccc3Br)ccc12,-18,11,-2,16,55*,-6,-9,1
COc1ccccc1CNc1nc2cc(-c3ccc(OC)c(OC)c3)sc2c(=O)n1C,12,1,/,-23,41*,7,-13,8
COc1cc(C=NN2CCN(C(c3ccccc3)c3ccccc3)CC2)cc(OC)c1OC(C)=O,12,/,/,/,12,/,/,/
CN1CCN(c2ccc3c(c2)Oc2ccccc2CN(Cc2cn(Cc4cccc(C(F)(F)F)c4)nn2)S3(=O)=O)CC1,7,/,/,/,1,/,/,/
